Screens as filed in PubChem.
In the library only some 4.7% were active in any assay of this set; here they are far more common.
SDO1 yeast rescue: sdo1-depleted yeast growth rescue. 140,000 compounds, 0.21% hits. z-score at 10 µM. S. cerevisiae sdo1-depleted JHY4D growth rescue, OD600 30 h; active compounds read high; pdr5 snq2 efflux-pump mutant strain;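 active = z-score above 3 at both the 24 hr and the 30 hr optical density reads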;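 note: z-score against mean and SD of all compound wells on the same plate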
DAT uptake mod: human DAT dopamine uptake with cocaine, either direction. LLC-PK1 hDAT cells, [14C]-dopamine uptake with cocaine IC80; actives deviate in either direction. B-score at 10 µM. 110,000 compounds, 1.3% hits;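 active = Z score or B-score, a plate-position-corrected score, falls beyond the plate's 99.7% confidence bounds, in either direction; inactive = both scores lie inside the 99.7% bounds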;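 note: scored against the spread of the other compound wells on the same plate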
Target sequence (Q01959 whole entry, looked up): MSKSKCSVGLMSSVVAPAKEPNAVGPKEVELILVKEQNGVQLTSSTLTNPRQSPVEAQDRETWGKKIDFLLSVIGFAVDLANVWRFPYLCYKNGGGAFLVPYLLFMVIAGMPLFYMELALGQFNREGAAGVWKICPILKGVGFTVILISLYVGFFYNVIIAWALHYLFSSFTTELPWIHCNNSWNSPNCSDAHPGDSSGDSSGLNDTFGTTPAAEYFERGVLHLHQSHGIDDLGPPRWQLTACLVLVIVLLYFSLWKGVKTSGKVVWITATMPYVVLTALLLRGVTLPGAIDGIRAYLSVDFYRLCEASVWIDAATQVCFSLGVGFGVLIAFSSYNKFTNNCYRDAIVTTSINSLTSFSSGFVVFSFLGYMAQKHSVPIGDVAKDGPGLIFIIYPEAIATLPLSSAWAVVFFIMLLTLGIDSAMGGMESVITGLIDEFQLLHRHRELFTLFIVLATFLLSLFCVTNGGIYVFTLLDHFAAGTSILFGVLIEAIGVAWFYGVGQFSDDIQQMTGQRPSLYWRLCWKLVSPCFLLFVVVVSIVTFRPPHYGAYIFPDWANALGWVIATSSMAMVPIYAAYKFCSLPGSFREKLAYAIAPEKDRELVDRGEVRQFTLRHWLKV
PLK1 kinase inh: blocks human PLK1 kinase activity; P53350; recombinant PLK1 kinase, TR-FRET peptide phosphorylation; inhibition, % at 10 µM; 97,000 compounds, 0.53% hits; AID 619;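 active = inhibition of 50% or more in the single-concentration screen; inactive = inhibition below 50%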;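 note: 0% = DMSO max control and 100% = H-89 dihydrochloride min control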
Pyk2 oligo antag: Pyk2 (human) oligomerization antagonism | Q293 cells, Pyk2 FERM NanoBiT luminescence; active compounds read low | z-score (the deposit names both 25 µM and 10 µM) | 99,000 compounds, 0.83% hits;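 active = Z-score of -3 or lower, scaled per plate to the spread of control and sample wells; inactive = z-score above -3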;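 note: negative z-score means lost luminescence so less FERM oligomerization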
PLK1 PBD inh: blocks phosphopeptide binding to human Plk1 polo box domain | inhibition, %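 (tested at about 20 µM)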 | AID 693 | Plk1 PBD phosphopeptide binding, fluorescence polarization | 97,000 compounds, 0.13% hits | P53350; in the data active = inhibition above about 34%, passing the limit was not always enough
Cav32 inh: blocks human Cav3.2 T-type calcium channel; Cav3.2-expressing cells, Fluo-4 calcium fluorescence FDSS; active compounds read low; AID 449739; 100,000 compounds, 4% hits; B-score at 10 µM; O95180;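 active = single-dose well whose peak fluorescence ratio is a statistical outlier from its plate by either plate-standardised score or position-corrected B-score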
SDO1 rescue DR: confirmation of growth rescue in SDO1-depleted yeast, bone marrow failure | shares compounds with SDO1 yeast rescue | S. cerevisiae JHY4D (SDO1-depleted) growth rescue, OD600, 30 h; active compounds read high; efflux-deficient strain, SNQ2 and PDR5 mutated | OD recovery (concentration not given with the values) | 440 compounds, 44% hits | AID 949;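 active = yeast growth recovered at 30 hours, either rising with dose fitted slope above 0.001 or with average optical density gain above 0.07, some results past the limit were not filed as active; inactive = growth falling with dose or no effect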;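 note: gain in OD600 from 0 h to 30 h averaged across all seven doses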
* marks the source's active call; other numbers are inactive results.

`Cc1ccc(C(=O)COC(=O)c2ccc(Br)o2)cc1C` gave SDO1 yeast rescue 3.7*, DAT uptake mod -0.31, PLK1 kinase inh 0, Pyk2 oligo antag -0.67, PLK1 PBD inh -17, Cav32 inh -1.4 and SDO1 rescue DR 0.081*.
For O=C(CSc1ccc(Cl)cc1)Nc1ccc(-c2nc3ccccc3[nH]2)cc1 the results were SDO1 yeast rescue -0.6.
For COc1ccc2nc3ccccc3nc2c1NC(=O)c1ccc(Cl)cc1Cl the results were SDO1 yeast rescue 1.6 and SDO1 rescue DR 0.096.
Cc1ccc2c(CC(=O)NNC(=O)c3ccccc3)coc2c1 was read as SDO1 yeast rescue 6.7* and SDO1 rescue DR 0.084*.
Screening O=C(Nc1nc2ccccc2n1CCOc1ccc(Cl)cc1)c1ccco1 returned SDO1 yeast rescue -1.5, DAT uptake mod -0.7, PLK1 kinase inh -10, PLK1 PBD inh 27 and Cav32 inh -1.4.
CN1CCN(CC(=O)Nc2ccc(OCc3ccccc3)cc2)CC1 was read as SDO1 yeast rescue 4.4*, PLK1 kinase inh -12, PLK1 PBD inh -4 and SDO1 rescue DR 0.055.
For CCOC(=O)c1[nH]c(COC(=O)C2CC(=O)N(Cc3ccccc3)C2)c(C(=O)OCC)c1C (stereo not given) the results were SDO1 yeast rescue 4.6*, PLK1 kinase inh -6, Pyk2 oligo antag 0.1, PLK1 PBD inh 19, Cav32 inh -3.4 and SDO1 rescue DR 0.046.
`N#Cc1ccc(N/N=C/c2cn(-c3ccccc3)nc2-c2ccccc2)c([N+](=O)[O-])c1` gave SDO1 yeast rescue 0.62 and SDO1 rescue DR 0.026.
Screening Cc1ccc(N=C2S/C(=C\c3cn(CC(=O)O)c4ccccc34)C(=O)N2C)cc1 returned SDO1 yeast rescue 0.3.
`CC(C)c1ccccc1-n1c(SCc2cc(=O)oc3ccc4ccccc4c23)nnc1-c1cccnc1` gave SDO1 yeast rescue -1.3.
CC(N)c1ccc(Cl)cc1Cl (stereo not given) was read as SDO1 yeast rescue 0.22.
For CN(C)S(=O)(=O)c1ccc(C(=O)Nc2cc(S(=O)(=O)Nc3ccccc3Cl)ccc2N2CCCCC2)cc1 the results were SDO1 yeast rescue -0.63.
For Cc1ccccc1Nc1nc(N)nc(COC(=O)C2CCCCC2)n1 the results were SDO1 yeast rescue -0.56.
COc1cccc(N2[C@@H](CC(=O)O)c3ccc(/C=C/C(=O)O)cc3S2(=O)=O)c1 was read as DAT uptake mod -0.38 and Cav32 inh -0.74.
For CCc1cccc2c(SCC(=O)NCC3CCCO3)nc(-c3ccc(F)cc3)nc12 (stereo not given) the results were SDO1 yeast rescue 0.88, DAT uptake mod -0.084, PLK1 kinase inh -8, Pyk2 oligo antag 0.28, PLK1 PBD inh 11, Cav32 inh 0.22 and SDO1 rescue DR 0.042.
`COC(=O)COc1ccc2occ(C(C)=O)c2c1` gave SDO1 yeast rescue 3.6*, DAT uptake mod 0.17, PLK1 kinase inh -1, Pyk2 oligo antag 0.02, PLK1 PBD inh 27, Cav32 inh -0.92 and SDO1 rescue DR 0.11*.
`COc1ccc2nc(-c3ccco3)c(-c3ccco3)nc2c1` gave SDO1 yeast rescue -0.45, DAT uptake mod 0.66, PLK1 kinase inh 39, Pyk2 oligo antag -0.19, PLK1 PBD inh 14 and Cav32 inh -1.9.
For O=C(Cn1cnc2ccccc21)N/N=C/C(Br)=C/c1ccccc1 the results were SDO1 yeast rescue -1.4.
For COc1ccc(NC(=O)COC(=O)/C=C/C(=O)OCC(=O)Nc2ccc(OC)c(Cl)c2)cc1Cl the results were SDO1 yeast rescue 1.4 and SDO1 rescue DR 0.044.
Screening O=C1C(Cc2cccc([N+](=O)[O-])c2)SC(=Nc2ccccc2)N1c1ccccc1 (stereo not given) returned SDO1 yeast rescue -0.66.
COc1ccc(C(=O)N=c2nc3ccccn3s2)cc1 was read as SDO1 yeast rescue 1.9, DAT uptake mod 0.2, Pyk2 oligo antag -0.87, Cav32 inh 0.28 and SDO1 rescue DR 0.085*.
COc1cccc(/C=N/NC(=O)CN2CC(c3ccccc3)CC2=O)c1OC (stereo not given) was read as SDO1 yeast rescue 0.09.
For Oc1ccc(Br)cc1/C=N/N1CCCCC1 the results were SDO1 yeast rescue -0.1 and Pyk2 oligo antag 0.82.
`Cc1ccc2nc(C(F)OC(F)(F)F)[nH]c2c1` (stereo not given) gave SDO1 yeast rescue 12*, DAT uptake mod -1.4, PLK1 kinase inh -8, Pyk2 oligo antag 0.08, PLK1 PBD inh 7, Cav32 inh 1.2 and SDO1 rescue DR 0.041.
Clc1ccc2oc3c(Cl)ncnc3c2c1 was read as SDO1 yeast rescue 1.3.
For COc1cc(/C=C/C(=O)c2ccc(NS(=O)(=O)c3ccc(C)cc3)cc2)cc(OC)c1O the results were SDO1 yeast rescue 11* and SDO1 rescue DR 0.055.
Screening Nc1nc(-c2ccco2)c(-c2ccco2)s1 returned SDO1 yeast rescue 13*, DAT uptake mod -0.082, PLK1 kinase inh -7, Pyk2 oligo antag 0.06, PLK1 PBD inh -3, Cav32 inh -4.3 and SDO1 rescue DR 0.071*.
Screening COC(=O)C1=C(C)NC(C)=C(C(=O)OC)C1c1ccc(OC(=O)c2ccco2)cc1 returned SDO1 yeast rescue 10*, DAT uptake mod -0.15, PLK1 kinase inh 1, Pyk2 oligo antag -0.73, PLK1 PBD inh 20, Cav32 inh 0.47 and SDO1 rescue DR 0.079*.
For O=C(NC(=S)NCCOCc1ccc(Cl)cc1)c1cccnc1 the results were SDO1 yeast rescue -0.91.
COc1ccc(Oc2ccc3c(C(F)(F)F)cc(C(F)(F)F)nc3n2)cc1 was read as SDO1 yeast rescue -0.72, DAT uptake mod 0.78, PLK1 kinase inh -8, Pyk2 oligo antag -0.55, PLK1 PBD inh 12 and Cav32 inh 0.033.
Screening CCC(C)(C(=O)NC1CCCCC1)N(C(=O)Cc1cccs1)c1ccccc1 (stereo not given) returned SDO1 yeast rescue -1.2.
CC(NC(=O)c1sc2ccccc2c1Cl)C1CCCO1 (stereo not given) was read as SDO1 yeast rescue 4* and SDO1 rescue DR 0.079.
`CCN=C1S/C(=C\c2cn(CC)c3ccccc23)C(=O)N1CC` gave SDO1 yeast rescue 7.9* and SDO1 rescue DR 0.092*.
`CN1CCN(NC(=O)c2ccc(Br)c(S(=O)(=O)N3CCOCC3)c2)CC1` gave SDO1 yeast rescue 0.74.
